Shown are actives, neighbours in structure and some others; about 7.3% of the full set was active somewhere.
KinaseGlo FLuc: Counterscreen for Luciferase (Kinase-Glo TM) Inhibition | Luciferin 4-monooxygenase (Photuris pensylvanica), Q27757 | Kinase-Glo luciferase, ATP luminescence, 8 min | Potency, µM (titrated, usually from 38.3 µM), inactives show top-dose activity change, negative = inhibition, hits mostly inhibitors | actives 0.28% (n = 200,000); also: % is scaled to controls: 0 for no effect and ±100 for the full control effect; nearly all actives have a fitted effect of over 60% in size
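Kinase-Glo luciferase light output from ATP and luciferin was measured with 10 uM ATP, within the enzyme's linear range. Buffer: 50 mM imidazole pH 7.2, 50 mM KCl, 7 mM MgCl2, 0.01% Tween 20, 0.05% BSA; luminescence read after 8 min at ambient temperature.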
FLuc counter: qHTS profiling assay for firefly luciferase inhibitor/activator using purifed enzyme and Km concentrations of substrates (counterscreen for miR-21 project). Potency, µM (titrated, usually from 57.5 µM), inactives show at the top dose activity change, negative = inhibition, most hits filed as inhibitors. AID 588342, 2011. purified FLuc, Km substrates, luminescence inhibition. actives 6.9% (n = 360,000);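 also: plate controls were vehicle for no effect and reference inhibitor for full effect; nearly all actives have a fitted effect of over 55% in size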
Target sequence (P08659 whole entry, looked up): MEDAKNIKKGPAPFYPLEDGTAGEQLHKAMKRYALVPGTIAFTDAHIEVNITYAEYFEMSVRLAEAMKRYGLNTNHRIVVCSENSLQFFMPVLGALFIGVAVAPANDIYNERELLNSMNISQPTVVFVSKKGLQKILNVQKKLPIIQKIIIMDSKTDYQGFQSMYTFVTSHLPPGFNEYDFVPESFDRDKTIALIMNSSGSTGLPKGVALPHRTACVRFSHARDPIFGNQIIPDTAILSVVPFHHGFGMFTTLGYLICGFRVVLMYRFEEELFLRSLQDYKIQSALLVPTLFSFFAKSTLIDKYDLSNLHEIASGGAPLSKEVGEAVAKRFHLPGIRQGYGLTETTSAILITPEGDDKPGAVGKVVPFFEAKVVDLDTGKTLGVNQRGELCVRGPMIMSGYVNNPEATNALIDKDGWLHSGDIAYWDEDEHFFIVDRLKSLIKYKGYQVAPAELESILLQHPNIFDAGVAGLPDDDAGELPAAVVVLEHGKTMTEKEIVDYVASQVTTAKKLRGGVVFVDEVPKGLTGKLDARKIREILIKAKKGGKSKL
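Biochemical qHTS of compounds, final roughly 60 µM downward over six points, against 10 nM purified firefly luciferase using Km concentrations of substrates (10 uM D-luciferin, 10 uM ATP) in Tris acetate pH 7.5 buffer; luminescence output.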
Rab9 promoter act: qHTS Assay for Rab9 Promoter Activators; actives 2.8% (n = 320,000); Huh7 Rab9 promoter-luciferase reporter, luminescence, 24 h; Potency, µM (doses to about 9.22 µM), inactives show at the top dose activation, negative = inhibition, actives largely listed as activators; also: % of control where 0% means no effect; nearly all actives have a fitted effect of over 60% in size
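Luminescence read-out: Huh7 cells stably expressing Rab9-luciferase, treated 24 h with compound at 37 °C, then lysed with luciferase reagent for 10 min at ambient before reading.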
SMN2 splice enh: qHTS Assay for Enhancers of SMN2 Splice Variant Expression; actives 2.8% (n = 210,000); Potency, µM (titrated, usually from 46.1 µM), for inactives: top-dose activity change, positive = activation, actives largely listed as activators; HEK293 SMN2-luciferase splicing reporter, luminescence, 30-36 h; also: % of control where 0% means no effect; nearly all actives have a fitted effect of over 55% in size
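qHTS luciferase splicing reporter: luminescence rises when SMN2 exon 7 is included in transfected HEK293 cells. Compound exposure lasted 30-36 h at 37C, with 4.5 mM final sodium butyrate as control, followed by a ONE-Glo read.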
NPC1 prom act: qHTS Assay for NPC1 Promoter Activators; Huh7 NPC1 promoter luciferase reporter, 24 h; Potency, µM (titrated, usually from 9.22 µM), for the others: at the highest dose activation, most hits filed as activators; actives 2.4% (n = 320,000); AID 485313, 2010; also: % of control where 0% means no effect; nearly all actives have a fitted effect of over 60% in size
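Huh7 reporter cells (NPC1 promoter driving luciferase) are dosed with compound for 24 h at 37 °C, 5% CO2; luciferase detection reagent is then added and luminescence measured after 10 min at ambient temperature.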
The depositor's hits bear a star; ? = inconclusive; · = no result given; [ ] = another dose, or the depositor's remark. Calls follow the shape of the dose curve; as a rule, active = well fitted curve in the direction sought with a large enough effect; inconclusive = small, poorly fitted or top-dose-only effect, or another doubt; inactive = no such curve, though single readings can be large; an effect the other way counts as inactive or inconclusive. Potency is read from the fitted curve at half-maximal effect.

SMILES	KinaseGlo FLuc	FLuc counter	Rab9 promoter act	SMN2 splice enh	NPC1 prom act
O=C(NCC(c1ccco1)S(=O)(=O)c1cccs1)c1ccc(F)c(F)c1 (stereo not drawn)	·	3.7%	·	·	·
CCOc1ccc(NC(=O)COc2ccc(-n3cnnn3)cc2)cc1	·	5.8%	1.7%	·	-9.1%
Cc1ccc(C)c(COC(=O)c2cccc(S(=O)(=O)N3CCCC3)c2)c1	·	5.3%	-0.2%	·	-1.2%
OC(Cc1nc2ccccc2[nH]1)c1ccccc1Cl (stereo not drawn)	-9.0%	23.9µM*	21.9%	-1.5%	24.4%
CCc1ccc(CNC(=O)c2c3c(nc4ccccc24)C(=O)N(C2CCCCC2)C3)cc1	·	-14.3%	·	·	·
CCOc1ccc(Nc2ccc([N+](=O)[O-])c3nonc23)cc1	·	12µM*	4.47µM*	·	?
CC(C)(C)c1cc(C(=O)N/N=C/c2ccco2)n[nH]1	-1.2%	13.5µM*	?	?	?
COc1ccccc1CCNC(=O)C(=O)NCC(c1ccco1)S(=O)(=O)c1ccccc1 (stereo not drawn)	·	-9.3%	·	·	·
CC(C)(C)C1=CC(=O)C(=O)C(C(C)(C)C)=C1	-2.7%	7.57µM*	-17.2%	-109.7%	-15.8%
COc1ccc(NC(=O)CSc2nc(-c3ccccc3)nc3c2Cc2c(CO)cnc(C)c2O3)cc1Cl	·	-1.9%	·	·	·
CC1CCN(C(=O)COC(=O)c2cc3ccccc3cc2O)CC1	5.8%	?	12.1%	-1.0%	6.1%
CCCC(=O)N1CCN(c2ccc(NC(=O)c3ccco3)cc2)CC1	-1.0%	1.2%	24.5%	-9.4%	2.2%
Cn1cnnc1SCC(=O)Nc1ccc(OCc2ccccc2)cc1	-2.6%	15.1µM*	?	?	21.2%
Cc1cc(C(=O)COC(=O)C23CC4CC(CC(O)(C4)C2)C3)c(C)n1-c1c(C)n(C)n(-c2ccccc2)c1=O	0.7%	1.2%	-1.3%	-2.1%	-0.2%
CC(=O)c1ccc(NC(=O)c2cc(-c3ccc4c(c3)OCO4)on2)cc1	·	-1.7%	·	6.0%	·
CCN1C(=O)c2cccc3c(S(=O)(=O)Nc4ncccc4C)ccc1c23	-0.8%	3.0%	0.7%	?	-0.9%
CN1C(=O)/C(=C/c2cc3c(cc2Br)OCO3)NC1=S	-5.4%	-6.5%	-0.5%	-18.2%	-17.5%
O=C(c1cc2ccccc2oc1=O)N1CCN(c2ncccn2)CC1	-3.5%	21.3µM*	?	2.0%	19.3%
Cn1cccc1C(=O)NCCc1ccc(Cl)cc1	·	15.1µM*	2.51µM*	·	2.82µM*
O=C(c1ccc(COc2ccc(Br)cc2)o1)N1N=C(C(F)F)CC1(O)C(F)F (stereo not drawn)	-0.2%	-8.5%	-1.9%	-45.8%	7.4%
O=C(COc1ccccc1)Nc1cccc(-c2nnc(-c3ccccc3)o2)c1	-3.6%	12µM*	28.2%	?	?
O=C(Nc1ccc(N2CCCC2)cc1)c1ccc2ccccc2c1	-10.1%	1.35µM*	0.891µM*	2.51µM*	?
O=c1[nH][nH]cc1C=Nc1ccccc1O	-9.0%	0.6%	-9.8%	?	2.0%
O=C(Nc1cc(C(F)(F)F)ccc1Cl)c1cc(-c2ccc3c(c2)OCCO3)on1	·	1.69µM*	·	·	·
Cc1cccc(NC(=O)CCc2c(C)nn(-c3ccc(N4CCCCC4)nn3)c2C)c1	·	5.36µM*	?	·	?
SMILES	KinaseGlo FLuc	FLuc counter	Rab9 promoter act	SMN2 splice enh	NPC1 prom act
COc1ccc(C/C(C)=N/NC(=S)Nc2ccccc2F)cc1	-9.3%	15.1µM*	2.51µM*	-55.6%	3.16µM*
O=C(c1ccc(Nc2nc3ccccc3n3nnnc23)cc1)N1CCN(c2ccc(F)cc2)CC1	·	-1.3%	·	-3.9%	·
Cc1cc(Nc2ccc(C)c(Cl)c2)n2nc(-c3ccccc3)nc2n1	·	-3.5%	·	4.4%	·
Cc1c(C(=O)Nc2ccc(C(=O)O)cc2)nnn1-c1ccccc1	·	0.269µM*	·	·	·
CCc1ccc(-n2nc3cc(C)c(NC(=O)c4cccc5ccccc45)cc3n2)cc1	·	?	·	-2.3%	·
COCC1CCN(C(=O)c2cc(COc3cc(C)c(Cl)c(C)c3)on2)C1 (stereo not drawn)	·	16.9µM*	4.47µM*	·	?
CC(C)COc1ccc(C(=O)N(Cc2ccc(N(C)C)cc2)Cc2ccco2)cc1	·	-0.1%	·	-11.8%	·
CN(C)c1ccc(C=C2C(=O)OC(C)(C(C)(C)C)OC2=O)cc1 (stereo not drawn)	-2.9%	9.53µM*	6.7%	2.5%	-0.7%
O=C(NNc1nc2cc3c(cc2s1)OCO3)c1cccc(F)c1	-3.7%	16.9µM*	3.2%	18.5%	8.5%
Cc1cc(C)cc(N2C(=O)CSC23C(=O)N(CC(=O)Nc2ccc(F)cc2F)c2ccccc23)c1 (stereo not drawn)	·	-6.9%	·	·	·
Cc1ccc(C)c(NC(=O)c2cnc(N3CCCC3)nc2C)c1	·	1.6%	·	·	·
C=C(C(=O)OC)C(NC(=O)OC)c1ccccc1 (stereo not drawn)	1.9%	·	·	-3.2%	·
COC(=O)NNC(=O)c1ccccc1OC	-0.7%	-1.9%	-3.0%	8.9%	3.8%
Cc1ccccc1C(=O)NC(CC(C)C)C(=O)OCc1cc(=O)n2cc(Br)ccc2n1 (stereo not drawn)	-3.3%	13.5µM*	?	11.2µM*	3.98µM*
c1ccc(NCc2ccncc2)cc1	·	4.5%	4.3%	·	-6.8%
c1csc(-c2noc(COc3ccc4c(c3)CCCC4)n2)c1	-1.7%	10.7µM*	2.82µM*	12.6µM*	3.98µM*
CCc1nnc(NC(=O)C2CCCN(S(=O)(=O)c3ccc(OC)cc3)C2)s1 (stereo not drawn)	0.1%	19µM*	14.9%	·	3.1%
c1ccc2nc3c(nc2c1)sc1nc2ccccc2n13	-4.5%	3.2%	-0.2%	36.2%	-7.4%
CCOC(=O)c1c(-c2ccccc2)oc2ccc(N(C(C)=O)S(=O)(=O)c3ccc(CC)cc3)cc12	·	5.3%	·	-13.9%	·
C=CCn1c(NCc2ccccc2OC)nc2ccccc21	·	?	15.5%	·	0.4%
Cc1ccc(C(=O)Nc2cccc(C(=O)N/N=C/c3ccccc3F)c2)cc1	·	5.36µM*	1.58µM*	·	2µM*
O=C(NC(=S)Nc1ccc2ncccc2c1)c1ccccc1	-0.7%	?	2.24µM*	?	2.82µM*
Cc1ccc(S(=O)(=O)N(CC(=O)O)Cc2cccc(C)c2)cc1	-1.4%	·	·	·	·
Cc1cc(=O)n2[nH]c(-c3ccc(F)cc3)cc2n1	-1.9%	16.9µM*	?	24.7%	?
Cc1nc2cc(NC(=O)N3c4ccccc4CC3C)ccc2n1C (stereo not drawn)	-6.7%	1.69µM*	0.447µM*	2.82µM*	0.501µM*
CCOc1ccc2nc(N(Cc3cccnc3)C(C)=O)sc2c1	·	-12.2%	·	·	·
CCN(CC)S(=O)(=O)N1CCC(C(=O)NCc2ccc(C)cc2)CC1	-1.8%	-2.3%	6.0%	2.8%	0.3%
CC(C)CCN1C(=O)c2ccccc2CC1(C)C(=O)NC1CCCCC1 (stereo not drawn)	·	-0.2%	·	14.9%	·
CCOC(=O)c1ccc(NC(=O)c2cc(S(=O)(=O)N3CCOCC3)ccc2O)cc1	2.7%	15.1µM*	-1.9%	-46.9%	-0.4%

Screening results: PubChem, National Center for Advancing Translational Sciences (NCATS)
